From PubChem BioAssay
Most compounds without a hit are left out; they make up all but 1.5% or so of the library.
GLD-1 RNA inh: GLD-1-TGE RNA interaction inhibition (C. elegans). Q17339. purified GLD-1 + fluorescein TGE RNA, fluorescence polarization. inhibition, % at 5.96 µM. 0.44% of 320,000 active;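 active = percent inhibition above a per-plate cutoff, the plate mean of test compounds plus 3 SD, cut at about 30% in these data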
MEX-5 binding: C. elegans MEX-5 TCR-2 RNA binding activity. Q9XUB2. MEX-5/FITC-TCR2 RNA binding, fluorescence polarization; hits give low values. activity score (negative = inhibition of binding), % at 10 µM. 0.38% of 300,000 active;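 active = inhibition past about -25% in most replicates, and total fluorescence under double the plate's negative control median, limit read from the data; inconclusive = replicates evenly split on the limit, or fluorescence at least double controls; inactive = too little inhibition in most replicates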
eLon inh: inhibits E. coli Lon protease; inhibition, % at 7.94 µM; 0.42% of 360,000 active; P0A9M0; purified E. coli Lon protease, fluorescence polarization; in the data active = inhibition above about 13%, passing the limit was not always enough
Bcl-xL primary: Bcl-xL (human) inhibition. Q07817. GST-Bcl-xL / FITC-Bim BH3 peptide fluorescence polarization. inhibition, % at 10.9 µM. 0.7% of 320,000 active. AID 2129;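 active = inhibition above the mean of all tested compounds plus 3 SD, cutoff set per campaign, cut at about 30% in these data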;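 also: inhibitors lower millipolarization by displacing the labeled peptide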
Target sequence (Q07817 whole entry, looked up): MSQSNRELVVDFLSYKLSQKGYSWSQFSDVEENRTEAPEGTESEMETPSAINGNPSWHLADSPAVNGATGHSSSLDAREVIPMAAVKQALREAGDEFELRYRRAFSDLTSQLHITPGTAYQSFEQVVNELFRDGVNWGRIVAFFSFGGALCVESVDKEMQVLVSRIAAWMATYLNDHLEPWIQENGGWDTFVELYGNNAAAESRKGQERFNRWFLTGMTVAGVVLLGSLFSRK
MCL1-BIM inh: MCL1-BIM-BH3 interaction inhibition (human) | inhibition, % at 10.9 µM | GST-MCL1 / FITC-Bim-BH3 fluorescence polarization | Q07820 | 0.68% of 320,000 active;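 active = inhibition above the mean inhibition of all tested compounds plus 3 SD, set per campaign, cut at about 40% in these data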;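 also: higher means more loss of mP so more displacement of Bim peptide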
Target sequence (Q07820 whole entry, looked up): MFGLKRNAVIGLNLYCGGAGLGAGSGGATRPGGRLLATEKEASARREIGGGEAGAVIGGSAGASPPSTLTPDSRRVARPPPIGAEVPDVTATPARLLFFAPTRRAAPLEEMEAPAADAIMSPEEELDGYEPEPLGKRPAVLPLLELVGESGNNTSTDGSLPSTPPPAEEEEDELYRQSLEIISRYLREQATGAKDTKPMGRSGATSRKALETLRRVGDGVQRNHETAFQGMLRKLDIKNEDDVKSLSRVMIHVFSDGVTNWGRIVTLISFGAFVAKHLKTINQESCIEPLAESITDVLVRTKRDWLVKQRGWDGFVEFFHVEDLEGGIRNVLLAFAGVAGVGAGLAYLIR
EBV gp42 inh: inhibitors of Epstein-Barr virus glycoprotein 42; inhibition, % (tested at 21.74 µM); AID 1085; Fluorescence polarization binding assay, mP read-out; Q1HVG2; 0.42% of 220,000 active; in the data active = inhibition above about 50%
A number is an active result; – = inactive; ? = inconclusive; · = no result shown.

SMILES	GLD-1 RNA inh	MEX-5 binding	eLon inh	Bcl-xL primary	MCL1-BIM inh	EBV gp42 inh
C/C(CCc1ccccc1)=N\NC(=S)NCCc1ccccc1	–	–	–	–	–	·
Cc1cccc(NC(=O)c2ccccc2Br)n1	–	–	–	–	–	–
Cc1nnc(N2C(=O)C(O)=C(C(=O)c3ccco3)C2c2cccc3ccccc23)s1 (centres undefined)	–	–	–	–	–	–
COc1ccccc1C(=O)Nc1ccnn1C1CCN(C2CCSCC2)CC1	–	–	–	42	42	·
Nc1nc(NCCO)nc(N2CCCCCC2)c1[N+](=O)[O-]	–	–	–	–	–	·
O=C1c2ccccc2C(=O)c2[nH]c(=O)[nH]c21	–	-55	–	–	–	·
CCCCNC(=O)CN1C(=O)c2cccc(N)c2C1=O	·	–	–	·	·	63
Nc1nnc(SCC(=O)c2ccc3c(c2)NC(=O)CO3)s1	–	–	–	–	–	–
Cc1ccc(-c2nc(C=Nc3ccc(O)cc3)c(O)o2)cc1	·	-37	–	·	·	–
Oc1ccc2ccccc2c1N=Nc1ccccn1	–	–	–	–	–	–
COc1ccc2c(-c3ccccc3)cc(SCC(N)=O)nc2c1	–	-33	–	–	–	–
O=S1(=O)C[C@@H](N2CCN(c3ccccn3)CC2)[C@H](COCc2ccccc2)N1	·	·	–	·	·	·
O=C(c1cc2ccccc2o1)N1CCN(C/C=C/c2ccccc2)CC1	–	–	–	–	–	·
C/C(=N\Nc1ccc(C(=O)c2c(C)cc3ccccn23)cc1[N+](=O)[O-])c1ccc(O)cc1	–	–	–	–	–	–
COc1cc(C)c(C(=O)CSc2nnc(CNC(=O)c3ccco3)n2C)cc1C	–	–	–	–	–	·
Cn1ccc2c(N3CCCCC3)cc3c(c21)C1CCC3C1 (centres undefined)	·	·	–	·	·	·
CCC(NC(C)C)C(O)c1ccc(O)c(O)c1 (centres undefined)	–	-29	–	–	–	–
C=CCN1CC(c2nc3ccccc3n2CCOc2ccccc2)CC1=O (centres undefined)	–	–	–	–	–	58
O=C(Nn1c(O)c(C=C2N=c3ccccc3=N2)sc1=S)c1ccccc1	–	–	–	–	–	–
COc1cc(C(F)(F)F)nc2ccc(C#CCOC(=O)Nc3ccccc3)cc12	–	–	–	36	–	–
CN(Cc1ccccc1Cl)C(=O)CCNC(=O)c1ccco1	·	·	–	·	·	·
COc1cc(C(O)c2nc(-c3ccncc3)cs2)ccc1F (centres undefined)	·	·	–	·	·	·
Fc1ccc(/C=N/NC2=Nc3cccc4cccc2c34)cc1	–	–	–	–	–	57
c1cc(-c2ccsc2)n2ccnc2c1	·	·	–	·	·	·
CN1CCc2nc(SCC(=O)Nc3cccc(F)c3)c(C#N)c(-c3cccs3)c2C1	–	–	–	39	–	–
SMILES	GLD-1 RNA inh	MEX-5 binding	eLon inh	Bcl-xL primary	MCL1-BIM inh	EBV gp42 inh
COc1cccc(/C=N/NC(=O)CN(CCc2ccccc2)S(=O)(=O)c2ccc(NC(C)=O)cc2)c1	–	–	–	–	–	–
COc1cccc(C2=CC(c3ccccc3)n3ncnc3N2)c1 (centres undefined)	51	–	·	39	41	–
COc1ccccc1CN1CCCC(CNC(=O)c2cccc3ccccc23)C1 (centres undefined)	–	–	–	–	–	·
Cc1ccc(Cl)c2c1=NC(=O)C=2c1[nH]c(=S)[nH]c1O	–	-45	–	–	–	–
CCCC12CN3CC(CCC)(CN(C1)C3c1ccco1)C2=O (centres undefined)	–	–	–	–	–	–
CCC(CC)C1C(C#N)=C(N)Oc2cc(C)oc(=O)c21 (centres undefined)	–	–	–	–	–	–
O=C(COc1cccc2ccccc12)NCc1cccnc1	–	–	–	–	–	–
CCOC(=O)c1c(/N=C/c2ccccc2O)sc2c1CCC2	–	–	–	–	–	–
O=C(Cc1cccc(NC(=O)C2CCCN(C(=O)CCc3ccccc3)C2)c1)Nc1ccc(C(=O)N2CCCCC2)cc1 (centres undefined)	·	·	–	·	·	·
CC(C)Oc1ccc(CN2CCCC(CO)(Cc3ccc(F)cc3)C2)cc1 (centres undefined)	–	–	–	36	46	·
Cc1cc2ccccn2c1C(=O)c1ccc(N/N=C/c2ccc(C(=O)O)cc2)c([N+](=O)[O-])c1	·	·	–	·	·	65
N#CC(C#N)=C1C=CC=CN1/C(=C\c1ccccc1Cl)C(=O)c1ccccc1	–	·	–	51	43	–
O=C(O)CN1C(=O)/C(=C\c2cc(Br)ccc2OCc2ccccc2Cl)SC1=S	–	–	–	–	57	·
N#Cc1c(NC(=O)/C=C/C(=O)O)sc2c1CCN(Cc1ccccc1)C2	–	-29	–	–	–	·
CC1(C)CC(=O)C2=C(C1)N(c1cccc(O)c1)C1=C(C2)C(=O)CC(C)(C)C1	40	–	–	81	74	–
COc1cc(NC(=O)[C@H]2O[C@@H](n3ccc(N)nc3=O)[C@H](O)[C@@H]2O)cc(OC)c1OC	·	·	–	·	·	·
COc1ccc(-c2cccc3c2NC(=O)C3=O)cc1OC	–	·	–	·	·	·
O=[N+]([O-])c1ccc(N2N=C(c3ccco3)CC2c2ccccc2)cc1 (centres undefined)	–	–	–	–	–	70
CCOc1ccccc1Oc1c(C)oc2c(CN3CCN(CCO)CC3)c(O)ccc2c1=O	–	–	–	–	–	·
COC(=O)Cn1c2ccc(C)cc2c2nc3ccccc3nc21	·	–	–	·	·	·
CCc1ccc(C(=O)NNC(=O)c2ccc(=O)n(C)n2)cc1	–	-30	–	–	–	·
COc1ccc(-n2nc(C(=O)NCC(=O)Nc3cccc(Cl)c3)c3ccccc3c2=O)cc1OC	–	–	–	–	–	·
Cc1ccc(S(=O)(=O)N2CCOCC2)cc1C(=O)Nc1ccc(S(=O)(=O)Nc2nccs2)cc1	–	?	–	–	–	–
Cc1oc(/N=C/c2ccccc2O)c(C#N)c1C	–	–	–	–	–	–
O=C(Cc1ccccc1)NCC(=O)N/N=C/c1ccc(C(=O)O)cc1	–	–	–	–	–	·
SMILES	GLD-1 RNA inh	MEX-5 binding	eLon inh	Bcl-xL primary	MCL1-BIM inh	EBV gp42 inh
O=S1(=O)CC(N2CCCC2)CN1Cc1cn(Cc2cccc(C(F)(F)F)c2)nn1 (centres undefined)	·	·	–	·	·	·
C/C(=N/Nc1ccc(C(=O)O)cc1)c1ccc(O)c(O)c1O	–	-41	–	–	–	–
Cc1ccc(-c2cc(C(=O)NC3=NCCS3)c3ccccc3n2)cc1C	–	–	–	90	–	–
CCNC(=O)N1c2ccc(OCC)cc2C(C)=CC1(C)C	68	–	–	48	45	–
CN(C)c1ccc(/C=N/NC2=NS(=O)(=O)c3ccccc32)cc1	–	-41	–	–	–	·
CCOC(=O)c1sc(-c2ccc(C(F)(F)F)cc2)nc1O	–	–	–	36	–	–
